The record followed here is PubChem BioAssay (NCATS).

Records with an inconclusive call do not appear. Activity calls are given as the source filed them. Unless noted, the call rests on the fitted dose curve; in most records, active means well fitted curve in the direction sought with a large enough effect; inconclusive means small, poorly fitted or top-dose-only effect, or another doubt; inactive means no such curve, though single readings can be large; an effect the other way counts as inactive or inconclusive.

The target of test [1] is Transient receptor potential cation channel subfamily V member 1 (Homo sapiens) (UniProt Q8NER1). Nature of the test: HTS Assay for Compounds that Act as Enhancers of the Vanilloid Receptor 1 (AID 488979). Further: 0% is about no effect. The essentials:
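TRPV1-expressing cells loaded with Fluo-8 calcium dye; compounds added and calcium influx read kinetically for 3 min (agonist phase), then capsaicin at EC20 added and read 2 min more for enhancement. Fluorescence ex 480/em 520 nm.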

For test [2], the target named is Thyrotropin receptor (Homo sapiens) (UniProt P16473). Nature of the test: qHTS Assay for Antagonists of the Thyroid Stimulating Hormone Receptor (AID 488980). Further: series mostly up to about 58 µM; 0% is about no effect. An outline of the steps: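 Cells expressing human TSHR (HEK293) are dispensed in HBSS/HEPES containing 70 uM RO 20-1724, compound is added, then TSH at EC80 (4 nM final). Antibody in lysis buffer follows, 30 minutes at room temperature before HTRF detection.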
Chain of Thyrotropin receptor (Homo sapiens) (P16473 whole entry, looked up): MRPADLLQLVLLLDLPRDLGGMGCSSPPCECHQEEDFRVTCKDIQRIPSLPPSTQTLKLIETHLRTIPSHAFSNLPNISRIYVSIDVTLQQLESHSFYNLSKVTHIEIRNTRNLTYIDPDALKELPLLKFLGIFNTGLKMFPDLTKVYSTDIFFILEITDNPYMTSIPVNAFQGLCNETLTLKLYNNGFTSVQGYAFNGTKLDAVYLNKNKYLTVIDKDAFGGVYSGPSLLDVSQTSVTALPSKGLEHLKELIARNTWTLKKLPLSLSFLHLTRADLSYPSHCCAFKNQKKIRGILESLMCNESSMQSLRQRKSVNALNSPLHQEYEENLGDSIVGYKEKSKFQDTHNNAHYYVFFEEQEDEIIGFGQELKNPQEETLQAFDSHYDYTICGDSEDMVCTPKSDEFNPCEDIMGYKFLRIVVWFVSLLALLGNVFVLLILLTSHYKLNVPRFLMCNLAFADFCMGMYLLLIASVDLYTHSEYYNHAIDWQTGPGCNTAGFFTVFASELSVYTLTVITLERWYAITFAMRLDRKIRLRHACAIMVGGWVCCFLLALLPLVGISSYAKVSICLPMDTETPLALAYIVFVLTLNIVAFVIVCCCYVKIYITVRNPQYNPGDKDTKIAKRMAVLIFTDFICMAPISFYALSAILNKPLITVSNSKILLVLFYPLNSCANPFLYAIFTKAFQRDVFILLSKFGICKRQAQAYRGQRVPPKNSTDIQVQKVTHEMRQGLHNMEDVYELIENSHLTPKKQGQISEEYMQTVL
Background: In qHTS, concentration-response curves come from the screen itself.

For test [3], the target named is D(1A) dopamine receptor (Homo sapiens) (UniProt P21728). Nature of the test: HTS Assay for Allosteric Agonists of the Human D1 Dopamine Receptor: Primary Screen for Agonists (AID 488981). Further: 0% is about no effect. An outline of the steps: (§1)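 Tetracycline-induced HEK293 T-REx cells force-coupled to calcium signalling were incubated overnight at 30 C and dye-loaded at room temperature. Calcium flux over 180 s after compound addition flagged agonists; a further 180 s read after EC20 dopamine flagged potentiators.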

The target is the same in test [4]. Put plainly: HTS Assay for Allosteric Agonists of the Human D1 Dopamine Receptor: Primary Screen for Potentiators (AID 488982). Further: 0% is about no effect. An outline of the steps: as §1
Test [5] shares this target. Put plainly: HTS Assay for Allosteric Agonists of the Human D1 Dopamine Receptor: Primary Screen for Antagonists (AID 488983).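 Further: calcium flux response to an EC80 dopamine challenge measured with no-wash dye; on the % scale 0 is the no-effect control and ±100 the full control effect; nearly all actives have a fitted effect of over 65% in size.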 The essentials: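 Calcium flux readout, no-wash dye, inducible HEK293 T-REx D1 line (force-coupled). Compound added after 10 s baseline, 180 s kinetic read; then dopamine at EC80, further 180 s read.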
Test [6] can be described thus: Validation screen for small molecules that induce genotoxicity in human embryonic kidney (HEK293T) cells expressing luciferase-tagged ELG1 (AID 493106). Further: 0% is about no effect. The essentials: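 qHTS format; 2,000 HEK293T ELG1-luc cells/well; 23 nL compound via pin tool; 16 hr, 37 °C/5% CO2; ONE-Glo, 30 min RT; luminescence read.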
The target in test [7] is ATPase family AAA domain-containing protein 5 (Homo sapiens) (UniProt Q96QE3). Nature of the test: Validation screen for small molecules that inhibit ELG1-dependent DNA repair in human embryonic kidney (HEK293T) cells expressing luciferase-tagged ELG1 (AID 493107).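 Further: cells co-treated with the DNA-damaging agent 5-fluorouridine alongside compound; series mostly up to about 46 µM; on the % scale 0 is the no-effect control and ±100 the full control effect; inhibitors lower the ELG1-luciferase luminescence signal; nearly all actives have a fitted effect of over 70% in size.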 The essentials: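 ELG1-luciferase HEK293T reporter; 5-fluorouridine + compound/DMSO, 16 hr, 37 °C, 5% CO2; ONE-Glo 30 min RT; luminescence read, qHTS format.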
Chain of ATPase family AAA domain-containing protein 5 (Homo sapiens) (Q96QE3 whole entry, looked up, the tested form may be a part): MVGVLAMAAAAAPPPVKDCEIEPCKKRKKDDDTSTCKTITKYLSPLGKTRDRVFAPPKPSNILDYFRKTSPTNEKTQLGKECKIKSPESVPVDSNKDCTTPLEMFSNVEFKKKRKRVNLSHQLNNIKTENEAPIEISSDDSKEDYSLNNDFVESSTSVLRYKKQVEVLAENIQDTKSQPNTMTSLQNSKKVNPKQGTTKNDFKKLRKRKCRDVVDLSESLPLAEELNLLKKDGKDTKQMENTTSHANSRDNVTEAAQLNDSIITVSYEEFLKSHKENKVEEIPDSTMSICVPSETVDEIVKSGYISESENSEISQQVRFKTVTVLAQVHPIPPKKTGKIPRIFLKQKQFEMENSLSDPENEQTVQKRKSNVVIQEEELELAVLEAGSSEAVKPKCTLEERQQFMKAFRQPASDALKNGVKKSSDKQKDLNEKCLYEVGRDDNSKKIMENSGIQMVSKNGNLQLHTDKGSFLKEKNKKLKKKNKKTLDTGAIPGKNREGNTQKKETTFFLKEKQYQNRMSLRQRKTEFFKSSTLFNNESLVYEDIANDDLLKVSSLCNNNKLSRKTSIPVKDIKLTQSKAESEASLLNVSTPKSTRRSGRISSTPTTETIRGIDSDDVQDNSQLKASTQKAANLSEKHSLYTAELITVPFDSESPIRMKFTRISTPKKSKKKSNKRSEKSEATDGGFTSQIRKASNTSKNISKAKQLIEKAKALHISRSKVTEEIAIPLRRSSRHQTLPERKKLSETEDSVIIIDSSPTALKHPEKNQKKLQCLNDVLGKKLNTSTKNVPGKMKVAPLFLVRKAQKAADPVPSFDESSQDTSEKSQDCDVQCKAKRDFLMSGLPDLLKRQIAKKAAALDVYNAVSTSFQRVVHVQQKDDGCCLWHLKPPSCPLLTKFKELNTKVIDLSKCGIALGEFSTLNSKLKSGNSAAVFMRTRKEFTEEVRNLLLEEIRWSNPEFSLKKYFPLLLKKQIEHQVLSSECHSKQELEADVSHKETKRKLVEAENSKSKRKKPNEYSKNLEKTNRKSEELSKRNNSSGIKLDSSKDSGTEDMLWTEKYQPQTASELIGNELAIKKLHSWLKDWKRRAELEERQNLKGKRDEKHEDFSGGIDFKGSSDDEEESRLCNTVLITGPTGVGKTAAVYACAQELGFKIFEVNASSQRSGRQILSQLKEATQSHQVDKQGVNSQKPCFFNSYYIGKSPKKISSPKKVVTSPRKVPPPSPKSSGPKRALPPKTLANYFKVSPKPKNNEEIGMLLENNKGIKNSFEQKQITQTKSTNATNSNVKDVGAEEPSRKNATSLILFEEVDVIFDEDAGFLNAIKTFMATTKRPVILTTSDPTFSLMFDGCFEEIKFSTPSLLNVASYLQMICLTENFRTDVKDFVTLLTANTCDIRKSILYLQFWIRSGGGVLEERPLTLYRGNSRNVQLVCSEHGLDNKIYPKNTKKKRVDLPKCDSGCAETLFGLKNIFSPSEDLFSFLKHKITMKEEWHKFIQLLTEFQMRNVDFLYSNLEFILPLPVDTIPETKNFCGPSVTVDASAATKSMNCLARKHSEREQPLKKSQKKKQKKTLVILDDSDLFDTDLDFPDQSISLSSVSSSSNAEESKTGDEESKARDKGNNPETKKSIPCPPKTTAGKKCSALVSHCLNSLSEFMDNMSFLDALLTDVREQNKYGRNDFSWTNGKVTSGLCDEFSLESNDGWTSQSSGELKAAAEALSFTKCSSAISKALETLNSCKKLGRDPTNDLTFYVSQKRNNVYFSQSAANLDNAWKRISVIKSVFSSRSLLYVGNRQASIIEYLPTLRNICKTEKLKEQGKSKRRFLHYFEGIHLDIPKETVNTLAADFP

The target in test [8] is Thyrotropin-releasing hormone receptor (Homo sapiens) (UniProt P34981). Put plainly: qHTS for Small Molecule Agonists and Allosteric Enhancers of Human TRH Receptor: Validation Screen for Agonists (AID 493127;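 active means calcium activation more than 3 SD above the typical response in the agonist read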;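 further: intracellular calcium rise by fluo-8 fluorescence before TRH EC20 addition; 0% is about no effect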). Conditions: TRH receptor agonist cell assay; at 2 µM; stronger effect = higher value. The essentials: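 Read-out: intracellular calcium release measured kinetically by FDSS (fluo-8, ex 480/em 530 nm), 1 reading/s after a 10-cycle baseline. TRHR cells, 2000/well, cultured 18 h at 33.5C, dye-loaded at room temp. Compound-evoked positive calcium signal flags agonists.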
Chain of Thyrotropin-releasing hormone receptor (Homo sapiens) (P34981 whole entry, looked up): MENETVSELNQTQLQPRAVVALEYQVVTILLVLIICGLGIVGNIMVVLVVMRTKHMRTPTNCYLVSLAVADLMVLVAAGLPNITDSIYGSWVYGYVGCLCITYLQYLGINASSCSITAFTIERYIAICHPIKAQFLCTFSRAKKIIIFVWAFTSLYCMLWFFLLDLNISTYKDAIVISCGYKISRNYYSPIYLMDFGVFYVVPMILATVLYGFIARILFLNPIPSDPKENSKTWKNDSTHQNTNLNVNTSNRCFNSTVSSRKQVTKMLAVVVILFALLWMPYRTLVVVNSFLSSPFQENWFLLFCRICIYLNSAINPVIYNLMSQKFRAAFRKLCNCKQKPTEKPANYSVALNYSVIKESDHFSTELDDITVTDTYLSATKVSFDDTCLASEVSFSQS

A short description of test [9]: Nrf2 qHTS screen for inhibitors: Validation (AID 493153; active means well fitted inhibition curve with a large enough effect in the main read-out, with a control signal flat, not every such curve was filed as active). The note with it: Potency: luciferase luminescence; viability change: measured here: cytotoxicity max response. An outline of the steps:
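Concentration-response test in A549 ARE_Fluc reporter cells (5% FBS OPTI-MEM), compound exposure 18-24 h at 37°C, 5% CO2. Cell viability measured first by CellTiter-Fluor fluorescence; ARE-driven luciferase luminescence then measured as Nrf2 activity.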

Test [10] in a line: qHTS for Inhibitors of Cell Surface uPA Generation: Validation Assay (AID 493164).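 Further: RAW 264.7 macrophage cells exposed to compound for 18 h; 0% is about no effect.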 The essentials: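 Compounds are titrated over seven points (2.45 nM–38.3 uM final) onto pre-plated RAW 264.7 cells and incubated for 18 h. Retained intracellular ATP, measured with ATP-Lite, indicates blocked lethal factor entry.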
For test [11], the target named is Galactokinase (Homo sapiens) (UniProt P51570). Put plainly: qHTS Validation Assay for Inhibitors of Human Galactokinase (GALK) (AID 493189). Further: 0% is about no effect. The essentials: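 Compounds were pin-transferred into ATP buffer, then GALK-galactose mix was added (final 5 nM enzyme, 100 uM galactose, 35 uM ATP). After 1 h at room temperature, remaining ATP was measured luminescently.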

Test [12] can be described thus: Validation screen for small molecules that induce DNA re-replication in SW480 colon adenocarcinoma cells (AID 504364). Further: 0% is about no effect. The essentials: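 Read-out: total Hoechst intensity of nuclei by fluorescence scanning imager; hits raise the fraction of nuclei with elevated DNA content. Cells received compound for 48 hr at 37 C before a 40 min stain.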
Test [13] concerns the target Peptidyl-prolyl cis-trans isomerase NIMA-interacting 1 (Homo sapiens) (UniProt Q13526). Nature of the test: qHTS Validation Assay to Find Inhibitors of Pin1 (AID 504536; active means well fitted inhibition curve with a large enough effect in the polarisation, with a control signal flat, not every such curve was filed as active; the % refers to the polarisation;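 further: 0% = full Pin1 enzyme wells and -100% = no-enzyme wells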). An outline of the steps: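 Fluorescence polarization competition: compounds (titration) displace HiFluor-488-labeled Pin1-1b peptide from Pin1 (0.3 uM final) in pH 7.5 HEPES buffer with DTT, 10 min at room temperature; %Activity normalized to no-enzyme wells, curves fitted.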

The target in test [14] is Phosphoglycerate kinase, glycosomal (Trypanosoma brucei brucei) (UniProt P07378). Nature of the test: qHTS Validation Assay to Find Inhibitors of Phosphoglycerate Kinase (AID 504547).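 Further: control wells lack PGK and mark full inhibition.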 An outline of the steps: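 In TEA buffer (100mM, pH 7.6) containing 5mM MgCl2 and 0.01% Tween-20, the GAPDH-coupled PGK reaction proceeded for 60 minutes at room temperature before a single luminescence reading using Kinase-Glo Plus.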

In test [15] the target is phosphoglycerate mutase (Leishmania major) (UniProt Q4Q090). Nature of the test: qHTS Validation Assay to Find Inhibitors of Phosphoglycerate Mutase (AID 504548).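 Further: end-point luminescence from Kinase-GloPlus after the PGAM reaction; series mostly up to about 58 µM; on the % scale 0 is the no-effect control and ±100 the full control effect.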 Conditions: Potency: inhibition qHTS. The essentials: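 L. major PGAM (1.25nM final) was added to substrate buffer and pinned compound, incubated 45 minutes at room temperature, then Kinase-GloPlus added; luminescence read after 10 minutes. Buffer: 100 mM TEA pH 7.6, 5 mM MgCl2, 0.01% Tween-20.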

Test [16] deals with Ubiquitin carboxyl-terminal hydrolase 1 (Homo sapiens) (UniProt O94782). Nature of the test: Inhibitors of USP1/UAF1: Pilot qHTS (AID 504865).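 Further: rhodamine fluorescence freed from ubiquitin-rhodamine substrate followed over time; top concentration of the series differs between compounds; on the % scale 0 is the no-effect control and ±100 the full control effect; nearly all actives have a fitted effect of over 35% in size.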 An outline of the steps: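 Kinetic fluorescence assay: 1nM USP1/UAF1, 15 min compound preincubation, then 150nM Ub-Rho; 480/540 nm.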
Chain of Ubiquitin carboxyl-terminal hydrolase 1 (Homo sapiens) (O94782 whole entry, looked up): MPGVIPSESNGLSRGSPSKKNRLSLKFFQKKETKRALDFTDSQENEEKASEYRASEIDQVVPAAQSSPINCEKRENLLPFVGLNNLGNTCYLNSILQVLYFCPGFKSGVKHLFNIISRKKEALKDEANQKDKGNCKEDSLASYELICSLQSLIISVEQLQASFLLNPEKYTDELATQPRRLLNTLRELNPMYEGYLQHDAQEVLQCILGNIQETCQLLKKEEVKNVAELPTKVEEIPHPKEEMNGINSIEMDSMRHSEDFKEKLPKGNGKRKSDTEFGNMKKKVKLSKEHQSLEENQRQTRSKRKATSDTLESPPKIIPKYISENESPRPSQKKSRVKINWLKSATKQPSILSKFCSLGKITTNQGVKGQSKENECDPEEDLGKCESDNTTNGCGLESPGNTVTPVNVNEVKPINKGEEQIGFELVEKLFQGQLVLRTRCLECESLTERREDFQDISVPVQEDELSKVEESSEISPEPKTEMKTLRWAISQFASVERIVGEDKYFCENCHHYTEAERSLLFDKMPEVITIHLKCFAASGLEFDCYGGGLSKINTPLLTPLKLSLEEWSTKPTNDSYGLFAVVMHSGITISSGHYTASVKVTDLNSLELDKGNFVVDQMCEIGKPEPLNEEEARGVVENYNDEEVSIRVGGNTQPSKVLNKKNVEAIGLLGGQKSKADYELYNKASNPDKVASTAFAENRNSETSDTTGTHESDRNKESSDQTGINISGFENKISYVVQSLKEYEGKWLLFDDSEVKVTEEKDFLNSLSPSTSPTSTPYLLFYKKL
Test [17] is described as follows: qHTS for Inhibitors of ATXN expression: Validation (AID 588378). Further: series mostly up to about 57 µM; on the % scale 0 is the no-effect control and ±100 the full control effect; nearly all actives have a fitted effect of over 75% in size. The essentials:
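Validation of ATXN2 expression inhibitors uses a cell-based luciferase fusion reporter in HEK293 cells, with 24 h compound exposure and paired viability (fluorescence) and reporter (luminescence) end-point reads.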

A short description of test [18]: qHTS for Inhibitors of ATXN expression: Validation of Cytotoxic Assay (AID 588349). Further: on the % scale 0 is the no-effect control and ±100 the full control effect. An outline of the steps:
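Cytotoxicity counter-screen: HEK293 cells exposed to compound titrations, 72 hr, 37 degrees C. Read-out is intracellular ATP (CellTiter Glo luminescence) as a viability measure.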

Test [19] deals with Tyrosyl-DNA phosphodiesterase 1 (Homo sapiens) (UniProt Q9NUW8). Put plainly: Confirmation Assay for Inhibitors of Tyrosyl-DNA Phosphodiesterase (TDP1) (AID 489007). Further: potency means the concentration at half of the fitted maximal effect; nearly all actives have a fitted effect of over 40% in size. Conditions: recombinant human TDP1 enzymatic activity, dose-response. The essentials: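 AlphaScreen read-out: streptavidin donor and anti-FITC acceptor beads (10 ug/ml) bind intact substrate, so Tdp1 removal of tyrosine-FITC lowers signal. Enzyme 1 nM, substrate 15 nM, 5 min reaction at room temperature after 15 min compound preincubation.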

Chain of Transient receptor potential cation channel subfamily V member 1 (Homo sapiens) (Q8NER1 whole entry, looked up): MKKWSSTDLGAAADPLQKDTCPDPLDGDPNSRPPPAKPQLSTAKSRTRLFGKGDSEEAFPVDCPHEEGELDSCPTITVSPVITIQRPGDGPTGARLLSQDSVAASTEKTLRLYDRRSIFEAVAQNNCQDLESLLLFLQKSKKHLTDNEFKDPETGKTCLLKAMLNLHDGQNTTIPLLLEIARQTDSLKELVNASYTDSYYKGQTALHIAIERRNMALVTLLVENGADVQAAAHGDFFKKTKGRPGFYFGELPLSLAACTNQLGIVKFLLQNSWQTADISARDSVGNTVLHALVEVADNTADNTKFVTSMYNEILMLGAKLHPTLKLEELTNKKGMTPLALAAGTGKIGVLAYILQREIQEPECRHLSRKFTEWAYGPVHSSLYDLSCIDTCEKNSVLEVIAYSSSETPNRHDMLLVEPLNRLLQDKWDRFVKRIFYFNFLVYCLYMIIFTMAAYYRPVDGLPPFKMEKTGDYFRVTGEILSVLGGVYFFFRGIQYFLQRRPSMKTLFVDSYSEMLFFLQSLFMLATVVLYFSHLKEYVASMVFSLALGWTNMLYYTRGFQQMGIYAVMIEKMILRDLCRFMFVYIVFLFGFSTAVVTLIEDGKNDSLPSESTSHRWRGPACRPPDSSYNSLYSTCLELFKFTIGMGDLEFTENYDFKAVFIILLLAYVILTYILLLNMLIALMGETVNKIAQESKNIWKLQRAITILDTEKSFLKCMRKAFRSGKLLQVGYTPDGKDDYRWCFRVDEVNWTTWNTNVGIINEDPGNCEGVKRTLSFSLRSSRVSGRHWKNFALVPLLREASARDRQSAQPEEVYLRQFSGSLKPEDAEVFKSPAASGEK
Chain of Peptidyl-prolyl cis-trans isomerase NIMA-interacting 1 (Homo sapiens) (Q13526 whole entry, looked up): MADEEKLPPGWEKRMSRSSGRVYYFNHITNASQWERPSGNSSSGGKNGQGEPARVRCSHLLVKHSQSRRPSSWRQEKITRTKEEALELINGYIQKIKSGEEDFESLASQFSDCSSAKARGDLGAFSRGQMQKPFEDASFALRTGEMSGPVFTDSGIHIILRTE

Take `N[C@H](C(=O)O)[C@H]1C[C@@H]1C(=O)O`: the result in test [1], in test [2] and in test [10] was inactive. Besides, the Potency entry in test [3], in test [4], in test [5], in test [6], in test [7] and in [9] was “inactive” throughout. Besides, the Potency result in test [11], in test [12], in test [13], in test [14], in [15] and in test [16] was “inactive” throughout. Also, in test [17], the Potency result is “inactive”. The activation in [8] is 0.812% (inactive). Besides, the viability change in test [9] came to 2.9%.

`N[C@@H](CCCC(=O)O)C(=O)O`: the outcome in [1], in [2] and in test [10] was inactive. In addition, the Potency result in [3], in [4], in test [5], in test [6], in test [7] and in test [9] was “inactive” throughout. The Potency result in test [11], in [12], in test [13], in test [14], in [15] and in test [16] was “inactive” in each case. Further, the Potency result in test [18] and in test [17] was “inactive” each time. For the same compound, the activation in [8] was 0.75% (inactive). For the same compound, the viability change in [9] stood at 7.86%.

For the compound `Cn1c(=O)c2c(nc(/C=C/c3cccc(Cl)c3)n2C)n(C)c1=O`, the outcome in test [1], in test [2] and in test [10] was inactive. The Potency entry in test [3], in [4], in test [5], in test [6], in test [7] and in test [9] was “inactive” each time. For the same compound, the Potency result in [11], in test [12], in test [13], in test [14], in test [15] and in [18] was “inactive” in each case. Further, the Potency result in [17] is “inactive”. The activation in test [8] is -2.88% (inactive). Also, the viability change in test [9] was found to be 3.93%.

Consider `NC(=O)CNCCC(c1ccccc1)c1ccccc1`, for which the result in test [1], in test [2] and in [10] was inactive. For the same compound, the Potency result in [3], in test [4], in test [5], in test [6], in test [7] and in [9] was “inactive” each time. Also, the Potency entry in test [11], in [12], in test [13], in test [14], in [15] and in test [16] was “inactive” throughout. For the same compound, the Potency result in test [17] was “inactive”. The activation in [8] is 1.81% (inactive). For the same compound, in [9], the viability change worked out at 12.7%.

Turning to `Cc1nc(N=Nc2ccc(S(=O)(=O)O)cc2S(=O)(=O)O)c(COP(=O)(O)O)c(C=O)c1O`, the outcome in [1], in test [2] and in test [10] was inactive. The Potency result in [3], in test [4], in test [5], in [6], in test [7] and in test [9] was “inactive” each time. In addition, the Potency result in [11], in test [12], in [15], in [16], in test [18] and in [17] was “inactive” throughout. For the same compound, the Potency in test [19] is 7.08 µM (active). Also, the activation in test [8] was 0.938% (inactive). For the same compound, the viability change in test [9] is -3.73%.

Take `C#CCn1c(=O)c2c(ncn2C)n(C)c1=O`: the result in [1], in test [2] and in [10] was inactive. Also, the Potency entry in [3], in test [4], in test [5], in test [6], in test [7] and in test [9] was “inactive” each time. Moreover, the Potency result in [11], in test [12], in test [13], in test [15], in test [16] and in test [18] was “inactive” each time. Moreover, the Potency entry in [17] was “inactive”. The activation in test [8] is 0.938% (inactive). Besides, the viability change in [9] is 4.85%.

For the compound `Oc1ccc(Cn2cc[nH]c2=S)cc1`, the outcome in test [1], in test [2] and in test [10] was inactive. Also, the Potency result in test [3], in test [4], in [5], in [6], in [7] and in test [9] was “inactive” in each case. Besides, the Potency entry in [11], in [12], in test [13], in [15], in test [16] and in test [18] was “inactive” in each case. Further, the Potency entry in [17] was “inactive”. The activation in test [8] is 1.06% (inactive). Moreover, the viability change in test [9] is 0.593%.
